# In PubChem BioAssay (NCATS):
# Results filed as inconclusive are left out. Values without a mark were called inactive. Active and inactive are the calls of the source. The call rests on the fitted dose curve; in most records, active means well fitted inhibition curve with a large enough effect; inconclusive means small, poorly fitted or top-dose-only effect; inactive means no such curve, though single readings can be large or run the other way.
# Biological target: Protein phosphatase 1D (Homo sapiens) (UniProt O15297)
# Assay: RapidFire Mass Spectrometry qHTS Assay for Modulators of WT P53-Induced Phosphatase 1 (WIP1) (AID 1347424);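 further: amount of dephosphorylated VEPPL-S-QETFS peptide product formed by WIP1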; further: potency means the concentration at half of the fitted maximal effect;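 on activity change, negative = inhibition: plate controls were DMSO wells for no effect and GSK830371 inhibitor control at 10 µM for full effect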
# Details: WIP1 dephosphorylation of phosphopeptide, RapidFire MS; series mostly up to 63 µM; activity change, negative = inhibition: at the top concentration
# Method in brief: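 10 nM WIP1 preincubated with compounds 1 hr at room temperature in pH 7.5 Tris buffer with 30 mM MgCl2, 1 mM TCEP; 2 uM VEPPL-pS-QETFS phosphopeptide for 5 min, formic acid quench; dephosphorylated product quantified by RapidFire MS against labelled standard.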
# Chain of Protein phosphatase 1D (Homo sapiens) (O15297 whole entry, looked up): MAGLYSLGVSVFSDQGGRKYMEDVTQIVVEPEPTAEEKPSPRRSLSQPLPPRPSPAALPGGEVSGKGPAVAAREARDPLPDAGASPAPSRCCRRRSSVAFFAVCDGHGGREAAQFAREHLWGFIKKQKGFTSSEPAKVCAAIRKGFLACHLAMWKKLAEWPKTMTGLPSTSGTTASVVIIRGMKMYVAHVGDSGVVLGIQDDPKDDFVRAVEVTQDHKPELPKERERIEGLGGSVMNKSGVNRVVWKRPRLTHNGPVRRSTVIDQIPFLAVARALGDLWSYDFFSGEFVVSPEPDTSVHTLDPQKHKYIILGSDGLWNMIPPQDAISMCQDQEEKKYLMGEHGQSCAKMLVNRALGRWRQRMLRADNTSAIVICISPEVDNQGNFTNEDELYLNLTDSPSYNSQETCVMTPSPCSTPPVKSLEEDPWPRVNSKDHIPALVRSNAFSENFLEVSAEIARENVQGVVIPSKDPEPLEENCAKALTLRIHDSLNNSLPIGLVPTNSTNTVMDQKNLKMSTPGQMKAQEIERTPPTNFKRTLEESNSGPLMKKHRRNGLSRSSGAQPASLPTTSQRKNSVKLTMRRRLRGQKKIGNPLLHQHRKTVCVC
Structure (SMILES),"activity change, negative = inhibition",Potency
Cc1nc2ccc(CN(C)c3ccc(C(=O)N[C@@H](CCC(=O)O)C(=O)O)s3)cc2c(=O)[nH]1,10.3%,–
CC(=O)SC[C@@H](C)C(=O)N1CCC[C@H]1C(=O)N[C@@H](Cc1ccccc1)C(=O)O,6.31%,–
COc1cc(C(=O)NS(=O)(=O)c2ccccc2C)ccc1Cc1cn(C)c2ccc(NC(=O)OC3CCCC3)cc12,–,15.8 µM (active)

# System: not listed separately
# Assay: Primary qHTS for inhibitors of La Crosse Virus (LACV) - induced cell death in SH-SY5Y cells (AID 1508616);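 further: top concentration of the series differs between compounds; 0% = infected DMSO wells and 100% = uninfected DMSO wells; higher means more rescue of cells from virus-induced death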
# Details: SH-SY5Y LACV cytopathicity rescue, ATP luminescence, 6 d; series mostly up to 4.29 µM; activity change: at the top concentration
# Method in brief: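 Readout was luminescence from ATPLite 1step added after a 6-day LACV infection (0.01 MOI) of SH-SY5Y cells that had received pin-transferred compound 24 hr after seeding.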
row,Structure (SMILES),activity change
1,Cc1nc2ccc(CN(C)c3ccc(C(=O)N[C@@H](CCC(=O)O)C(=O)O)s3)cc2c(=O)[nH]1,-2.28%
2,CC(=O)SC[C@@H](C)C(=O)N1CCC[C@H]1C(=O)N[C@@H](Cc1ccccc1)C(=O)O,-0.757%
3,COc1cc(C(=O)NS(=O)(=O)c2ccccc2C)ccc1Cc1cn(C)c2ccc(NC(=O)OC3CCCC3)cc12,16.3%
